outcome, Potency and activity, negative = inhibition data for 28 compounds are collected here from PubChem BioAssay (NCATS).

Inconclusive results are not listed. Values without a mark were called inactive. Activity calls are given as the source filed them. Calls come from the whole dose curve; as a rule, active = well fitted curve in the direction sought with a large enough effect; inconclusive = small, poorly fitted or top-dose-only effect, or another doubt; inactive = no such curve, though single readings can be large; an effect the other way counts as inactive or inconclusive.

Assay [1] concerns the target ATP-dependent 6-phosphofructokinase (Trypanosoma brucei brucei) (UniProt O15648). Nature of the assay: qHTS Assay to Find Inhibitors of T. brucei phosphofructokinase: hit validation (AID 492961).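 Note: luminescence reports ADP formed as PFK phosphorylates fructose-6-phosphate with ATP; % is set by controls: 0 for no effect and ±100 for the full control effect.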 The procedure, abridged:
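Compounds titrated; %activity normalized to 0x and 1x enzyme controls, curve-fitted. Readout: ADP-Glo luminescence after 45 min room-temperature reaction of 1.25 nM PFK, 0.1 mM ATP, 0.5 mM F6P, pH 8.0.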
Background: In qHTS, concentration-response curves come from the screen itself.

The target of assay [2] is Luciferin 4-monooxygenase (Photinus pyralis) (UniProt P08659). The assay is described as follows: Biochemical firefly luciferase enzyme assay for NPC (AID 624030).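 Note: purified P. pyralis luciferase at 10 nM with luciferin and ATP substrate; 0% = DMSO and -100% = full luciferase inhibition by PTC124 control; nearly all actives have a fitted effect of over 70% in size.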 The procedure, abridged:
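Purified P. pyralis luciferase at 10 nM in 50 mM Tris Acetate (final), luminescence read within 5 minutes of enzyme addition to compounds. Activity normalised to PTC124 versus DMSO; concentration-response curves classed by r2, magnitude and activity.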

The test system of assay [3] is ATS189. The assay is described as follows: qHTS profiling for inhibitors of Plasmodium falciparum proliferation (AID 504749).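 Note: 0% = DMSO vehicle and full inhibition = artemisinin control; nearly all actives have a fitted effect of over 60% in size.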 To be noted: P. falciparum in erythrocytes, SYBR Green DNA, 72 h; series mostly up to 28.7 µM. The procedure, abridged:
(§1)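 P. falciparum-infected erythrocytes (0.3% parasitemia, 2.5% hematocrit) incubated with compound 72 h at 37 C, 5% CO2. Parasite DNA detected by SYBR Green after lysis, overnight at room temperature; normalised to 0.29 uM artemisinin and DMSO.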

The test system of assay [4] is C2A. The assay is described as above. To be noted: P. falciparum in erythrocytes, SYBR Green DNA, 72 h; series mostly up to 28.7 µM. The procedure, abridged: as §1
For assay [5], the system named is CP192. The assay is described as above. To be noted: P. falciparum in erythrocytes, SYBR Green DNA, 72 h; series mostly up to 28.7 µM. The procedure, abridged: as §1
The subject of assay [6] is CP201. Described as above. To be noted: P. falciparum in erythrocytes, SYBR Green DNA, 72 h; series mostly up to 28.7 µM. The procedure, abridged:
as §1

Assay [7] has as its system CP215. Described as above. The conditions noted are these: P. falciparum in erythrocytes, SYBR Green DNA, 72 h; series mostly up to 28.7 µM. The procedure, abridged:
as §1

For assay [8], the system named is CP237. Described as above. To be noted: P. falciparum in erythrocytes, SYBR Green DNA, 72 h; series mostly up to 28.7 µM. The procedure, abridged:
as §1

In assay [9] the test system is CP238. Described as above. The conditions noted are these: P. falciparum in erythrocytes, SYBR Green DNA, 72 h; series mostly up to 28.7 µM. The procedure, abridged: as §1
Assay [10] relates to CP268. The description is as above. The conditions noted are these: P. falciparum in erythrocytes, SYBR Green DNA, 72 h; series mostly up to 28.7 µM. The procedure, abridged:
as §1

Assay [11] concerns CP269. The assay is described as above. The conditions noted are these: P. falciparum in erythrocytes, SYBR Green DNA, 72 h; series mostly up to 28.7 µM. The procedure, abridged: as §1
Assay [12] deals with CP286. Described as above. The conditions noted are these: P. falciparum in erythrocytes, SYBR Green DNA, 72 h; series mostly up to 28.7 µM. The procedure, abridged:
as §1

For assay [13], the system named is CP325. Described as above. To be noted: P. falciparum in erythrocytes, SYBR Green DNA, 72 h; series mostly up to 28.7 µM. The procedure, abridged: as §1
Assay [14] concerns CP329. Described as above. To be noted: P. falciparum in erythrocytes, SYBR Green DNA, 72 h; series mostly up to 28.7 µM. The procedure, abridged:
as §1

Assay [15] relates to FAB9. The assay is described as above. The conditions noted are these: P. falciparum in erythrocytes, SYBR Green DNA, 72 h; series mostly up to 28.7 µM. The procedure, abridged: as §1
The test system of assay [16] is JCK. The assay is described as above. To be noted: P. falciparum in erythrocytes, SYBR Green DNA, 72 h; series mostly up to 28.7 µM. The procedure, abridged: as §1
The test system of assay [17] is PC49. Described as above. The conditions noted are these: P. falciparum in erythrocytes, SYBR Green DNA, 72 h; series mostly up to 28.7 µM. The procedure, abridged: as §1
Assay [18] concerns the target Ubiquitin carboxyl-terminal hydrolase 1 (Homo sapiens) (UniProt O94782). Nature of the assay: Inhibitors of USP1/UAF1: Pilot qHTS (AID 504865). Note: nearly all actives have a fitted effect of over 35% in size. Note: potency is the fitted concentration of half-maximal effect. The procedure, abridged: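 USP1/UAF1 complex at 1 nM preincubated 15 min at room temperature with compound, then Ub-Rho substrate added at 150 nM final. Fluorescence (480/540 nm) read kinetically in 50 mM HEPES pH 7.8, 0.5 mM EDTA, 1 mM TCEP, 0.1 mg/ml BSA, 0.01% Tween-20.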

Assay [19] is described as follows: qHTS profiling for inhibitors of Plasmodium falciparum proliferation (AID 504749).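 Note: 0% = DMSO vehicle and full inhibition = artemisinin control; nearly all actives have a fitted effect of over 60% in size.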 The conditions noted are these: P. falciparum in erythrocytes, SYBR Green DNA, 72 h, at 28.7 µM (top of the series). The procedure, abridged:
as §1

Assay [20] has as its system CP191. The assay is described as above. The conditions noted are these: P. falciparum in erythrocytes, SYBR Green DNA, 72 h; series mostly up to 28.7 µM. The procedure, abridged: as §1

Sequence of Ubiquitin carboxyl-terminal hydrolase 1 (Homo sapiens) (O94782 whole entry, looked up): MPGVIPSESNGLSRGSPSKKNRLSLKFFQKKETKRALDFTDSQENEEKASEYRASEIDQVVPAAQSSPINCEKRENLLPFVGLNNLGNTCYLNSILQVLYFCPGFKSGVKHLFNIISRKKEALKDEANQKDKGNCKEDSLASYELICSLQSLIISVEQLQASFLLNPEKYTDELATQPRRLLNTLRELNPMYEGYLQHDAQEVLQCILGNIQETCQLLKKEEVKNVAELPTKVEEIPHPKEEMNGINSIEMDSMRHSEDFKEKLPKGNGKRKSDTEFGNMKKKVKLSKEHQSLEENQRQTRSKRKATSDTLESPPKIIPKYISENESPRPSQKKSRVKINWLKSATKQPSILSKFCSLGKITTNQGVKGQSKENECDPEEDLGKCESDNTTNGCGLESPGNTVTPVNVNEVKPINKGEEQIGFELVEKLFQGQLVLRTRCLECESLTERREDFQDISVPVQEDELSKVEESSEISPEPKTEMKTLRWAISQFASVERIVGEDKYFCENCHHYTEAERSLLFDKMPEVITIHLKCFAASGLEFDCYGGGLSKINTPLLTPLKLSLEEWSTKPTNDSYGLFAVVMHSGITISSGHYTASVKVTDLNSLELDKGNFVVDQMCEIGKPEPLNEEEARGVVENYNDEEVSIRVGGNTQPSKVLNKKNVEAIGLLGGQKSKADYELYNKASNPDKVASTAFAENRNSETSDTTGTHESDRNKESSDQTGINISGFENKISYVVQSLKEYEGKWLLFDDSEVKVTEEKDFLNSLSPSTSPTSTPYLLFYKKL
Sequence of ATP-dependent 6-phosphofructokinase (Trypanosoma brucei brucei) (O15648 whole entry, looked up): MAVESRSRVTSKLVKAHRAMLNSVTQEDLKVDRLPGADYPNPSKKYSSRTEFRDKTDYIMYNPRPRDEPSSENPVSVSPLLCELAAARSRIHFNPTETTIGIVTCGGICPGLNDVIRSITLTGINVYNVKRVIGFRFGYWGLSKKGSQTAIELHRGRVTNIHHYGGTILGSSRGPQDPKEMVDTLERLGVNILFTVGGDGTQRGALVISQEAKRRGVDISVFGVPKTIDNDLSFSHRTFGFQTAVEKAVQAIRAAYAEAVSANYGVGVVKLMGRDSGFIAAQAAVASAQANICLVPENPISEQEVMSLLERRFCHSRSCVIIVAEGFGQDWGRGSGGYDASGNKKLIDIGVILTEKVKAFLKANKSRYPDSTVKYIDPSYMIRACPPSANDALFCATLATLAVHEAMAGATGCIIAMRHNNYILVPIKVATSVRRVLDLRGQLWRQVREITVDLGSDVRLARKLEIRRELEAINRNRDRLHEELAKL
Sequence of Luciferin 4-monooxygenase (Photinus pyralis) (P08659 whole entry, looked up): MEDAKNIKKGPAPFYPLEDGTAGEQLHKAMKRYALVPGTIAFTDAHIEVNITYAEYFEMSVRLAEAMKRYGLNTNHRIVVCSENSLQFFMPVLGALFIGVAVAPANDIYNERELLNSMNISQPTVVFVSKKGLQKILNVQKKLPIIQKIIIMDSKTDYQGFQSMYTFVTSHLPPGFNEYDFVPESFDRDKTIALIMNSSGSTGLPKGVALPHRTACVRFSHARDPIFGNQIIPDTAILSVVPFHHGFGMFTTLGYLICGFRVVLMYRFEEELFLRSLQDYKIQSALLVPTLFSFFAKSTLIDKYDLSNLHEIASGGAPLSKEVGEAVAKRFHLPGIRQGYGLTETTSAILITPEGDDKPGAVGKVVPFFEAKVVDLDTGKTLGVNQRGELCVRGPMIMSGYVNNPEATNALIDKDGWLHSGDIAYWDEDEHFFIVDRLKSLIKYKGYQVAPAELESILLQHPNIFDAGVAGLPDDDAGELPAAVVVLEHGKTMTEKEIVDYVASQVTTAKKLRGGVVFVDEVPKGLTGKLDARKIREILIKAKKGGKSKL

Consider `CC(C)=CC1C(C(=O)OCc2coc(Cc3ccccc3)c2)C1(C)C` (stereo unspecified), for which the result in assay [1] was inactive. The Potency entry in assay [2], in [3], in assay [4], in [5], in assay [6] and in [7] was “inactive” throughout. Moreover, the Potency result in assay [8], in [9], in assay [10], in assay [11], in assay [12] and in [13] was “inactive” throughout. The Potency result in [14], in [15], in assay [16] and in assay [17] was “inactive” throughout.

As for `CC(=O)[C@H]1CC[C@H]2C3CC[C@H]4C[C@H](O)CC[C@]4(C)C3CC[C@]12C` (stereo partly specified), the compound was called inactive in [1]. In addition, the Potency entry in [18], in [2], in [3], in assay [4], in [20] and in [5] was “inactive” throughout. The Potency entry in assay [6], in [7], in [8], in [9], in assay [10] and in assay [11] was “inactive” each time. In addition, the Potency entry in [12], in assay [13], in [14], in assay [15], in assay [16] and in assay [17] was “inactive” each time. Besides, the results for the activity, negative = inhibition in [19] (parasite line A) and in [19] (parasite line B) were -11.3% and 2.02%, respectively.

`CC(=O)Oc1ccc2c3c1OC1[C@@H](OC(C)=O)C=C[C@H]4[C@H](C2)N(C)CC[C@]314` (stereo partly specified): the outcome in assay [1] was inactive. Moreover, the Potency entry in assay [18], in [2], in assay [3], in assay [4], in assay [20] and in [5] was “inactive” in each case. The Potency result in assay [6], in assay [7], in assay [8], in assay [9], in assay [10] and in assay [11] was “inactive” each time. The Potency entry in assay [12], in assay [13], in [14], in assay [15], in assay [16] and in assay [17] was “inactive” in each case. Besides, the figures for the activity, negative = inhibition in assay [19] (parasite line A) and in assay [19] (parasite line B) were 15.5% and 9.45%, respectively.

Turning to `C[C@]12CC[C@@H]3c4ccc(O)cc4C[C@@H](CCCCCCCCCS(=O)CCCC(F)(F)C(F)(F)F)C3[C@@H]1CC[C@@H]2O` (stereo partly specified), the Potency result in assay [18] was “inactive”.

On to `CC(C)=O`, for which the Potency entry in assay [18] is “inactive”.

As for `CN1C[C@@H](C(=O)N[C@@]2(C)O[C@]3(O)C4CCCN4C(=O)[C@@H](Cc4ccccc4)N3C2=O)C=C2c3cccc4[nH]cc(c34)C[C@@H]21` (stereo partly specified), the Potency in [18] was 50.1 µM (active).

As to `CC1(C)S[C@H]2[C@@H](N)C(=O)N2[C@H]1C(=O)O`, the Potency result in assay [18] was “inactive”.

For the compound `CC(C)N(C(=O)CCl)c1ccccc1`, the Potency result in assay [18] was “inactive”.

With `COc1ccc(C2Oc3c(I)c(OC)cc(OC)c3CC2O)cc1OC` (stereo unspecified), the Potency entry in assay [18] is “inactive”.

For the compound `CNC(C)C1CC[C@H](N)[C@@H](OC2C(N)C[C@H](N)[C@@H](OC3OC[C@](C)(O)C(NC)[C@H]3O)C2O)O1` (stereo partly specified), the Potency result in assay [18] is “inactive”.

For `O=C(NC(=O)c1c(F)cccc1F)Nc1ccc(Cl)cc1`, the Potency entry in assay [18] is “inactive”.

Regarding `C[C@]12CCC3C(CC[C@]4(O)C[C@@H](O)CC[C@]34C=O)[C@@]1(O)CC[C@@H]2C1=CC(=O)OC1` (stereo partly specified), the Potency entry in assay [18] is “inactive”.

As for `O=C1C=C2C(=CCOC2O)O1` (stereo unspecified), the Potency in [18] was 50.1 µM (active).

Take `COc1cc2c(cc1OC)-c1c(OC)c(OC)c(C=O)c3c1[C@H](C2)N(C)CC3`: the Potency in [18] is 20 µM (active).

Turning to `CC[N+](C)(CC)CCC[n+]1c(-c2ccccc2)c2cc(N)ccc2c2ccc(N)cc21`, the Potency in assay [18] is 7.94 µM (active).

With `NCCCCC(NC(CCc1ccccc1)C(=O)O)C(=O)N1CCCC1C(=O)O` (stereo unspecified), in assay [18], the Potency result is “inactive”.

On to `CN(C)C1C(=O)C(C(N)=O)=C(O)[C@@]2(O)C(=O)C3=C(O)c4c(O)cccc4[C@@](C)(O)C3CC12` (stereo partly specified), for which the Potency entry in [18] was “inactive”.

On to `CC(=O)N1CCN(c2ccc(OC[C@@H]3CO[C@@](Cn4ccnc4)(c4ccc(Cl)cc4Cl)O3)cc2)CC1`, for which the Potency result in assay [18] is “inactive”.

As for `CC[C@]1([C@H]2O[C@@H]([C@@H]3O[C@](O)(CO)[C@@H](C)C[C@H]3C)C[C@H]2C)CC[C@@H]([C@]2(C)CC[C@@]3(C[C@@H](O)[C@@H](C)[C@@H]([C@H](C)[C@H](OC)[C@H](C)C(=O)O)O3)O2)O1`, the Potency result in assay [18] and in assay [2] was “inactive” in each case.

Regarding `CC(=O)OC1CCC2(C)C3=C(CCC2C1(C)C)[C@@]1(C)CCC(C(C)CCC=C(C)C)[C@@]1(C)CC3` (stereo partly specified), the Potency result in assay [18] is “inactive”.

Regarding `CNC1=CN(O)C(c2ccccc2)=c2cc(Cl)ccc2=N1`, the Potency entry in assay [18] and in assay [2] was “inactive” each time.

Consider `CC[C@@H]1CN2CCc3cc(OC)c(OC)cc3[C@@H]2C[C@@H]1C[C@H]1NCCc2cc(OC)c(OC)cc21`, for which the Potency result in [18] was “inactive”.

Consider `CC1COC2=C1C(=O)C(=O)c1c2ccc2c1CCCC2(C)C` (stereo unspecified), for which the Potency in assay [18] is 79.4 µM (active).

Regarding `CN1[C@H]2CC(OC(=O)[C@H](CO)c3ccccc3)C[C@H]1[C@H]1O[C@H]12` (stereo partly specified), in assay [18], the Potency result was “inactive”.

`CC1=CC(=O)c2c(O)cccc2C1=O`: in assay [18], the Potency is 17.8 µM (active).

Regarding `CCCCN(CC)c1c([N+](=O)[O-])cc(C(F)(F)F)cc1[N+](=O)[O-]`, the Potency result in assay [18] is “inactive”.

Turning to `CC[C@@H]1CN2CCc3cc(OC)c(OC)cc3[C@H]2C[C@@H]1C[C@H]1NCCc2cc(OC)c(OC)cc21`, the Potency entry in [18] was “inactive”.

As for `Cc1cccc2c3c(ccc12)C1=C(C(=O)C3=O)C(C)CO1` (stereo unspecified), in assay [18], the Potency is 50.1 µM (active).
